# Experimental data from PubChem BioAssay AID1159580 (chemical genetic matrix, 2015).
# The campaign covered roughly 5,500 compounds. About 2,000 (36%) were called active. About 18% were inconclusive and are not listed. This is one part of the list. Values without a mark were called inactive. No stated cut-off is given here; in the data, active means normalized growth mostly below about 0.91 (no sharp cut-off); inconclusive means no clear call, values can overlap the other calls; inactive means mostly above about 0.92.
# Experiment: chemical genetic growth profiling, strain panel (AID 1159580);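 further: tested at 20 µM; growth read once vehicle control cultures reached saturation at 30 °C; 1 = growth at the plate median or of vehicle wells; lower values mean less growth of the strain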
# Settings: growth OD
structure (smiles),measurement,setting,value
C=C[C@@H](C1=CC(=O)C(OC)=C(OC)C1=O)c1ccccc1,normalized growth,"S. cerevisiae deletion strains, locus YKL009W, strain mrt4, active compounds read low",0.957
same,normalized growth,"S. cerevisiae deletion strains, locus YKL068W, active compounds read low",1
same,normalized growth,"S. cerevisiae deletion strains, locus YKL085W, strain MDH1 (second series), active compounds read low",0.936
same,normalized growth,"S. cerevisiae deletion strains, locus YKL085W, strain MDH1, active compounds read low",0.936
same,normalized growth,"S. cerevisiae deletion strains, locus YKL160W, strain elf1, active compounds read low",0.401 (active)
same,normalized growth,"S. cerevisiae deletion strains, locus YKL190W, strain CNB1, active compounds read low",0.0937 (active)
same,normalized growth,"S. cerevisiae deletion strains, locus YKR001C, strain vps1, active compounds read low",0.158 (active)
same,normalized growth,"S. cerevisiae deletion strains, locus YKR026C, strain gcn3, active compounds read low",0.945
same,normalized growth,"S. cerevisiae deletion strains, locus YKR091W, strain srl3, active compounds read low",0.95
same,normalized growth,"S. cerevisiae deletion strains, locus YLL001W, strain dnm1, active compounds read low",0.794 (active)
same,normalized growth,"S. cerevisiae deletion strains, locus YLL026W, active compounds read low",0.679 (active)
same,normalized growth,"S. cerevisiae deletion strains, locus YLL041C, strain sdh2, active compounds read low",0.811 (active)
same,normalized growth,"S. cerevisiae deletion strains, locus YLR027C, strain aat2, active compounds read low",0.448 (active)
same,normalized growth,"S. cerevisiae deletion strains, locus YLR039C, strain RIC1, active compounds read low",0.361 (active)
same,normalized growth,"S. cerevisiae deletion strains, locus YLR058C, strain SHM2, active compounds read low",0.98
same,normalized growth,"S. cerevisiae deletion strains, locus YLR102C, strain apc9, active compounds read low",0.515 (active)
same,normalized growth,"S. cerevisiae deletion strains, locus YLR113W, strain HOG1, active compounds read low",0.719 (active)
same,normalized growth,"S. cerevisiae deletion strains, locus YLR221C, strain rsa3, active compounds read low",0.363 (active)
same,normalized growth,"S. cerevisiae deletion strains, locus YLR258W, strain gsy2, active compounds read low",0.561 (active)
same,normalized growth,"S. cerevisiae deletion strains, locus YLR262C, strain YPT6 (second series), active compounds read low",0.17 (active)
same,normalized growth,"S. cerevisiae deletion strains, locus YLR262C, strain YPT6, active compounds read low",0.195 (active)
same,normalized growth,"S. cerevisiae deletion strains, locus YLR268W, strain sec22, active compounds read low",0.193 (active)
same,normalized growth,"S. cerevisiae deletion strains, locus YLR320W, strain mms22, active compounds read low",0.219 (active)
same,normalized growth,"S. cerevisiae deletion strains, locus YLR342W, strain FKS1 (second series), active compounds read low",0.331 (active)
same,normalized growth,"S. cerevisiae deletion strains, locus YLR342W, strain FKS1, active compounds read low",0.72 (active)
same,normalized growth,"S. cerevisiae deletion strains, locus YLR357W, strain rsc2, active compounds read low",0.901
same,normalized growth,"S. cerevisiae deletion strains, locus YLR370C, strain arc18, active compounds read low",0.811 (active)
same,normalized growth,"S. cerevisiae deletion strains, locus YLR371W, strain rom2, active compounds read low",0.285 (active)
same,normalized growth,"S. cerevisiae deletion strains, locus YLR384C, strain iki3, active compounds read low",0.982
same,normalized growth,"S. cerevisiae deletion strains, locus YLR418C, strain cdc73, active compounds read low",0.141 (active)
same,normalized growth,"S. cerevisiae deletion strains, locus YML016C, strain PPZ1, active compounds read low",0.292 (active)
same,normalized growth,"S. cerevisiae deletion strains, locus YML032C, strain rad52, active compounds read low",0.961
same,normalized growth,"S. cerevisiae deletion strains, locus YML120C, strain ndi1, active compounds read low",0.924
same,normalized growth,"S. cerevisiae deletion strains, locus YML124C, strain tub3, active compounds read low",0.981
same,normalized growth,"S. cerevisiae deletion strains, locus YMR058W, strain fet3, active compounds read low",0.612 (active)
same,normalized growth,"S. cerevisiae deletion strains, locus YMR078C, strain ctf18, active compounds read low",0.381 (active)
same,normalized growth,"S. cerevisiae deletion strains, locus YMR125W, strain sto1, active compounds read low",0.284 (active)
same,normalized growth,"S. cerevisiae deletion strains, locus YMR129W, active compounds read low",0.659 (active)
same,normalized growth,"S. cerevisiae deletion strains, locus YMR205C, strain PFK2, active compounds read low",0.689 (active)
same,normalized growth,"S. cerevisiae deletion strains, locus YMR223W, strain ubp8, active compounds read low",0.493 (active)
same,normalized growth,"S. cerevisiae deletion strains, locus YMR231W, strain pep5, active compounds read low",0.529 (active)
same,normalized growth,"S. cerevisiae deletion strains, locus YMR307W, strain GAS1, active compounds read low",0.224 (active)
same,normalized growth,"S. cerevisiae deletion strains, locus YNL067W, strain RPL9B, active compounds read low",0.67 (active)
same,normalized growth,"S. cerevisiae deletion strains, locus YNL071W, strain lat1, active compounds read low",0.0795 (active)
same,normalized growth,"S. cerevisiae deletion strains, locus YNL183C, strain NPR1, active compounds read low",0.799 (active)
same,normalized growth,"S. cerevisiae deletion strains, locus YNL209W, strain ssb2, active compounds read low",0.748 (active)
same,normalized growth,"S. cerevisiae deletion strains, locus YNL233W, strain BNI4, active compounds read low",0.121 (active)
same,normalized growth,"S. cerevisiae deletion strains, locus YNL248C, strain rpa49, active compounds read low",0.403 (active)
same,normalized growth,"S. cerevisiae deletion strains, locus YNL250W, strain rad50, active compounds read low",0.916
same,normalized growth,"S. cerevisiae deletion strains, locus YNL271C, strain bni1, active compounds read low",0.88 (active)
same,normalized growth,"S. cerevisiae deletion strains, locus YNL298W, strain CLA4, active compounds read low",0.925
same,normalized growth,"S. cerevisiae deletion strains, locus YNL307C, strain MCK1, active compounds read low",0.0762 (active)
same,normalized growth,"S. cerevisiae deletion strains, locus YNL322C, strain KRE1 (second series), active compounds read low",0.911
same,normalized growth,"S. cerevisiae deletion strains, locus YNL322C, strain KRE1, active compounds read low",0.835 (active)
same,normalized growth,"S. cerevisiae deletion strains, locus YNR049C, strain mso1, active compounds read low",0.986
same,normalized growth,"S. cerevisiae deletion strains, locus YNR052C, strain pop2, active compounds read low",0.983
same,normalized growth,"S. cerevisiae deletion strains, locus YOL012C, strain htz1",0.17 (active)
same,normalized growth,"S. cerevisiae deletion strains, locus YOL147C, strain pex11, active compounds read low",0.959
same,normalized growth,"S. cerevisiae deletion strains, locus YOR001W, strain rrp6, active compounds read low",0.976
same,normalized growth,"S. cerevisiae deletion strains, locus YOR061W, strain CKA2, active compounds read low",0.829 (active)
same,normalized growth,"S. cerevisiae deletion strains, locus YOR069W, strain VPS5, active compounds read low",0.314 (active)
same,normalized growth,"S. cerevisiae deletion strains, locus YOR070C, strain gyp1, active compounds read low",0.487 (active)
same,normalized growth,"S. cerevisiae deletion strains, locus YOR080W, strain dia2, active compounds read low",1.01
same,normalized growth,"S. cerevisiae deletion strains, locus YOR083W, strain WHI5, active compounds read low",0.554 (active)
same,normalized growth,"S. cerevisiae deletion strains, locus YOR106W, strain vam3, active compounds read low",0.297 (active)
same,normalized growth,"S. cerevisiae deletion strains, locus YOR136W, strain idh2, active compounds read low",0.675 (active)
same,normalized growth,"S. cerevisiae deletion strains, locus YOR144C, strain elg1, active compounds read low",0.962
same,normalized growth,"S. cerevisiae deletion strains, locus YOR184W, strain ser1, active compounds read low",0.15 (active)
same,normalized growth,"S. cerevisiae deletion strains, locus YOR231W, strain MKK1, active compounds read low",0.93
same,normalized growth,"S. cerevisiae deletion strains, locus YOR265W, strain rbl2, active compounds read low",0.686 (active)
same,normalized growth,"S. cerevisiae deletion strains, locus YOR270C, strain vph1, active compounds read low",0.616 (active)
same,normalized growth,"S. cerevisiae deletion strains, locus YOR290C, strain snf2, active compounds read low",0.911
same,normalized growth,"S. cerevisiae deletion strains, locus YOR316C, strain cot1, active compounds read low",0.833 (active)
same,normalized growth,"S. cerevisiae deletion strains, locus YPL051W, strain arl3, active compounds read low",0.384 (active)
same,normalized growth,"S. cerevisiae deletion strains, locus YPL078C, strain atp4, active compounds read low",0.954
same,normalized growth,"S. cerevisiae deletion strains, locus YPL106C, strain sse1, active compounds read low",0.984
same,normalized growth,"S. cerevisiae deletion strains, locus YPL240C, strain hsp82, active compounds read low",0.625 (active)
same,normalized growth,"S. cerevisiae deletion strains, locus YPL241C, strain CIN2, active compounds read low",0.523 (active)
same,normalized growth,"S. cerevisiae deletion strains, locus YPL256C, strain CLN2, active compounds read low",0.895
same,normalized growth,"S. cerevisiae deletion strains, locus YPR119W, strain clb2, active compounds read low",0.615 (active)
same,normalized growth,"S. cerevisiae deletion strains, locus YPR141C, strain kar3, active compounds read low",0.983
same,normalized growth,"S. cerevisiae deletion strains, locus YPR163C, strain tif3, active compounds read low",0.151 (active)
same,normalized growth,"S. cerevisiae deletion strains, locus YPR167C, strain met16, active compounds read low",0.456 (active)
same,normalized growth,"S. cerevisiae deletion strains, strain wtn01, active compounds read low",0.196 (active)
same,normalized growth,"S. cerevisiae strains, strain wild type, active compounds read low",0.114 (active)
